This is a sample that favours compounds with a hit; in the whole collection about 2.3% have one here.
Pf Dd2 growth = P. falciparum Dd2 growth inhibitors, primary screen, SYBR Green fluorescence, single dose replicates; hit rate 2.3% among 94,000; AID 1159554, 2015; activity change, % at 10 µM; 72 h; active compounds read low; in the data active = activity change below about -80%
C diff HTS = C. difficile growth inhibitors, primary screen, HTS | hit rate 0.25% among 86,000 | growth activity, negative = inhibition, % at 16 µg/mL (by protocol) | AID 1259249, 2017 | Clostridium difficile clinical isolate growth, OD600, 24 h; active compounds read low;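 active = mean growth activity at or below -80% and every replicate also at or below -80%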;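 note: 0% = DMSO wells and -100% = levofloxacin 16 µg/mL wells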
An asterisk follows results filed as active; ? = inconclusive; nt = no result given; ! = not active in a repeat.

SMILES | Pf Dd2 growth | C diff HTS
C[C@@H]1CN([C@H](C)CO)C(=O)Cc2cc(NS(=O)(=O)c3ccccc3)ccc2O[C@@H]1CN(C)C(=O)Nc1ccc(C(F)(F)F)cc1 | -11 | -20
O=C(N[C@@H]1CC[C@H](CC(=O)N2CCOCC2)O[C@@H]1CO)c1cccc(F)c1 | 23 | nt
COc1ccc(NC(=O)N2CCCCN3[C@H](CO)[C@@H](c4ccc(C#Cc5ccccc5)cc4)[C@@H]3C2)cc1 | 7 | 48
CO[C@H]1CN(C)C(=O)c2ccc(NC(=O)C3CCCC3)cc2OC[C@H](C)N(CCC(F)(F)F)C[C@@H]1C | -25 | -18
C[C@H](NC(=O)[C@@H]1[C@@H](CO)[C@@H]2Cn3c(ccc(-c4ccccc4F)c3=O)[C@H]1N2)c1ccccc1 | -5 | -6
COc1ccc(S(=O)(=O)Nc2cccc3c2O[C@H](CN(C)Cc2ccc(C(=O)Nc4ccccc4N)cc2)[C@H](C)CN([C@H](C)CO)C3=O)cc1 | -87* | 11
CCC(=O)N1CC(=O)N2[C@@H](CO)[C@@H](c3ccc(C#Cc4cccc(OC)c4)cc3)[C@@H]2C1 | -14 | -5
COc1ccc2c3c([nH]c2c1)[C@H](CO)N(C(C)=O)CC31CCN(Cc2ccccc2Cl)CC1 | -50 | 2
C[C@H]1CN([C@@H](C)CO)C(=O)c2cc(NS(=O)(=O)c3cn(C)cn3)ccc2O[C@@H]1CN(C)S(=O)(=O)c1cccs1 | 30 | nt
C[C@@H]1CCCCO[C@H](CN(C)Cc2ccc3c(c2)OCO3)[C@@H](C)CN([C@@H](C)CO)C(=O)c2cc(NC(=O)c3ccccc3)ccc2O1 | ? | 6
COc1ccc(C#Cc2ccc([C@@H]3[C@@H](CO)N4CCCCN(Cc5ccccc5F)C[C@@H]34)cc2)cc1 | -53 | 22
O=C(Nc1ccc(C(F)(F)F)cc1)N1C[C@@H]2N[C@H](C1)C2c1ccc(-c2ccccc2)cc1 (stereo partly drawn) | 3 | -98*
COc1cccc(-c2ccc([C@H]3[C@@H](CO)N4C(=O)CN(C(=O)C5CCCC5)C[C@@H]34)cc2)c1 | -22 | 4
OC[C@@H]1Nc2ccc(C#Cc3ccc(F)cc3)cc2[C@H]2[C@@H]1CCN2Cc1ccc2c(c1)OCO2 | -71 | -3
COc1ccc(CN(C)C[C@H]2OCCCC[C@@H](C)Oc3ccc(NC(=O)Nc4cccc5ccccc45)cc3C(=O)N([C@@H](C)CO)C[C@H]2C)cc1 | -89* | -18
Cc1ccc(S(=O)(=O)N(C)C[C@H]2OCCCC[C@@H](C)Oc3ccc(NC(=O)c4ccccc4)cc3C(=O)N([C@@H](C)CO)C[C@H]2C)cc1 | -65 | nt
C[C@@H]1CN([C@@H](C)CO)C(=O)c2cc(-c3ccncc3)cnc2O[C@H]1CN(C)C(=O)Cc1cccnc1 | 33 | 6
COCCNC(=O)C[C@H]1C=C[C@H](NS(=O)(=O)c2ccc(C)cc2)[C@H](CO)O1 | 9 | -1
CCCN(C)C[C@@H]1Oc2ncc(C#Cc3cccc(OC)c3)cc2C(=O)N([C@H](C)CO)C[C@@H]1C | -45 | 28
O=C(Nc1ccc(C(F)(F)F)cc1)N1C[C@@H]2N[C@H](C1)C2c1ccc(/C=C/c2ccccc2)cc1 (stereo partly drawn) | -90*! | -100*
C[C@@H]1CCCCO[C@H](CN(C)S(=O)(=O)c2ccc(F)cc2)[C@@H](C)CN([C@@H](C)CO)C(=O)c2cc(NC(=O)Cc3ccccc3)ccc2O1 | -76 | nt
C[C@@H]1CN([C@@H](C)CO)C(=O)c2cc(NC(=O)c3ccccc3)ccc2O[C@@H](C)CCCCO[C@H]1CN(C)S(=O)(=O)c1ccc(Cl)cc1 | -84* | 3
CCc1nc(N2[C@H](CO)[C@@H](c3ccccc3-c3ccccc3F)[C@@H]2C#N)sc1C | 17 | 3
C[C@@H]1CN([C@H](C)CO)C(=O)c2cccc(NC(=O)c3nc4ccccc4s3)c2O[C@H]1CN(C)S(=O)(=O)c1cccs1 | -36 | -2
CO[C@@H]1CN(C)C(=O)c2ccc(NC(=O)Nc3cccc(F)c3)cc2OC[C@H](C)NC[C@H]1C | -82* | nt
SMILES | Pf Dd2 growth | C diff HTS
COc1cccc(CN(C)C[C@@H]2OCc3cn(nn3)CCCC(=O)N([C@H](C)CO)C[C@@H]2C)c1 | -7 | nt
Cc1ccc(S(=O)(=O)N(C)C[C@@H]2OCCCC[C@H](C)Oc3ccc(NC(=O)NC4CCCCC4)cc3C(=O)N([C@H](C)CO)C[C@H]2C)cc1 | -85* | -1
COc1ccc(NC(=O)N(C)C[C@H]2Oc3c(NC(=O)CCCCCC(=O)Nc4ccccc4N)cccc3C(=O)N([C@@H](C)CO)C[C@H]2C)cc1 | -89* | 5
COc1ccc(-c2ccccc2[C@@H]2[C@H](C#N)N(C(=O)C3CCCC3)[C@H]2CO)cc1 | 13 | 6
C[C@@H]1CN([C@@H](C)CO)C(=O)c2cc(NS(=O)(=O)c3cn(C)cn3)ccc2O[C@@H]1CN(C)Cc1ccc(C(=O)O)cc1 | 6 | 0
C[C@H](CO)N1C[C@H](C)[C@@H](CN(C)Cc2ccc(Cl)c(Cl)c2)Oc2ccc(NC(=O)c3ccncc3)cc2C1=O | 2 | -13
CCCC(=O)Nc1ccc2c(c1)C(=O)N(C)[C@H]1CC[C@H](CC(=O)NCc3ccccc3Cl)O[C@H]1CO2 | 1 | 2
COc1ccc(NC(=O)N(C)C[C@H]2Oc3cc(-c4cccc(C(=O)N(C)C)c4)ccc3S(=O)(=O)N([C@@H](C)CO)C[C@H]2C)cc1 | 21 | -2
C[C@@H]1CCCCO[C@H](CN(C)C(=O)C2CCCCC2)[C@@H](C)CN([C@@H](C)CO)C(=O)c2cc(NC(=O)Nc3cccc4ccccc34)ccc2O1 | -92* | -3
CCNC(=O)C[C@@H]1CC[C@H]2[C@@H](COC[C@H](O)CN2C(=O)Nc2ccc(C(F)(F)F)cc2)O1 | 3 | 67
O=S(=O)(c1ccccc1F)N1C[C@@H]2N[C@H](C1)C2c1ccc(/C=C/c2ccccc2)cc1 (stereo partly drawn) | -78 | 10
CCc1csc(N2[C@H](C#N)[C@@H](c3ccc(-c4ccc(F)cc4)cc3)[C@@H]2CO)n1 | -12 | 1
Cc1noc(C)c1NC(=O)Nc1ccc2c(c1)C(=O)N([C@H](C)CO)C[C@H](C)[C@@H](CN(C)S(=O)(=O)c1ccc(F)cc1)OCCCC[C@@H](C)O2 | -6 | 1
COc1ccc(NC(=O)N(C)C[C@H]2OCCCC[C@H](C)Oc3ccc(NC(=O)Nc4cccc5ccccc45)cc3C(=O)N([C@@H](C)CO)C[C@H]2C)cc1 | -85* | 2
CCC(=O)N1CC2(CN(Cc3ccc(Cl)cc3)C2)c2c(n(C)c3cc(OC)ccc23)[C@@H]1CO | -65 | 5
COc1ccc2c3c([nH]c2c1)[C@H](CO)N(Cc1ccccc1Cl)CC31CCN(C(C)=O)CC1 | -89* | 8
COc1ccc(CN2CC3(CN(C(=O)Cc4ccncc4)C3)c3c([nH]c4cc(OC)ccc34)[C@@H]2CO)cc1 | -65 | -1
O=C(C[C@@H]1C=C[C@H](NC(=O)Nc2ccc3c(c2)OCO3)[C@H](CO)O1)NCCCN1CCOCC1 | 10 | 1
Cc1ccc(S(=O)(=O)Nc2cccc3c2O[C@@H](CN(C)Cc2ccc(C(=O)Nc4ccccc4N)cc2)[C@@H](C)CN([C@H](C)CO)C3=O)cc1 | -83* | 8

Screens deposited in PubChem by Broad Institute.
